According to PubChem BioAssay (NCI):
About 83,000 compounds went through this panel and 20% of them were active in at least one assay; those are over-represented in the sample as a whole.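 48-hour exposure, single concentration, 96-well plates; percent growth endpoint where 0 means no net growth. Active: below 10.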 Unmarked numbers belong to inactive results. Activity calls are given as the source filed them.

Legend:
Test in all cases: NCI-60 one-dose screen, 48 h (100 = growth as untreated, 0 = no growth, -100 = all killed)
Conditions in all cases: 10 µM
T-47D breast = test system: T-47D breast
BT-549 breast = test system: BT-549 breast
MDA-MB-435 melanoma = test system: MDA-MB-435 melanoma
SW-620 colon = test system: SW-620 colon
MCF7 breast = test system: MCF7 breast
HCT-116 colon = test system: HCT-116 colon
HCC-2998 colon = test system: HCC-2998 colon
KM12 colon = test system: KM12 colon

Compound	growth (T-47D breast)	growth (BT-549 breast)	growth (MDA-MB-435 melanoma)	growth (SW-620 colon)	growth (MCF7 breast)	growth (HCT-116 colon)	growth (HCC-2998 colon)	growth (KM12 colon)
COc1cccc2ccc(CC(O)(c3ccccc3)c3ccccc3)nc12	43.7%	94.1%	106%	98.7%	24.6%	77.1%	97.1%	67.3%
COC1=CC(=O)OC(c2ccc(OC)cc2)C1 (stereo unspecified)	101%	105%	114%	102%	99.8%	108%		102%
COc1cc2cc(Oc3ccc(NC(=O)Nc4ccc(C(F)(F)F)cc4)cc3)c(C)nc2cc1OC	57.5%	113%	80.3%	75.3%	84.3%	47.2%	94.8%	64.4%
COc1cc(-c2nn(-c3cccc(NC(=O)CCN4CCN(Cc5ccccc5)CC4)c3)cc2-c2ccncc2)ccc1Cl	29.7%	42.7%	-38.3% (active)	2.77% (active)	0.805% (active)	1.3% (active)	-12.8% (active)	9.7% (active)
Nc1c(Br)cc(Br)c2c1[nH]c(=O)c1ccccc12	39.2%	76.8%	93.3%	73.4%	22.1%	83.1%	87.5%	101%
COc1ccc2nc3cc(Cl)ccc3c(Nc3cc(CN4CCCC4)c(O)c(CN4CCCC4)c3)c2n1	13.1%	-37% (active)	-94% (active)	7.17% (active)	-11.9% (active)	6.62% (active)	-31.8% (active)	11.8%
CO[C@H]1CC(O[C@@H]2/C(C)=C/C[C@@H]3C[C@@H](C[C@]4(C=C[C@H](C)[C@@H](C5CCCCC5)O4)O3)OC(=O)[C@@H]3C=C(C)[C@@H](O)[C@H]4OC/C(=C\C=C\[C@@H]2C)[C@]43O)O[C@@H](C)C1O[C@H]1C[C@H](OC)[C@@H](O)[C@H](C)O1 (stereo partly specified)	-51.2% (active)	-68.9% (active)	-97.1% (active)	-92.7% (active)	-24.1% (active)	-98.1% (active)	-92.3% (active)	-88.6% (active)
COc1ccc(-c2nn(-c3cccc(Cl)c3)cc2-c2cc(-c3cccs3)[nH]c(=S)n2)cc1	41.6%	46.7%	33.5%	61.4%	34.1%	20.4%	37.4%	27.5%
CCc1ccc(C2=NN(c3ccc(S(C)(=O)=O)cc3)C(=O)CC2)cc1	41.4%	21.9%	-24.3% (active)	12.4%	26%	15.7%	46.6%	17.3%
COc1ccc2c(c1)C(CC(=O)NN)CCC2 (stereo unspecified)	105%	103%	103%	106%	95.6%	104%		105%
CCOc1ccccc1/C=N\N=C(\N)N/N=C/c1ccccc1OCC	14.8%	36%	-3.3% (active)		8.26% (active)			
NC1=CC(=O)C(=O)c2cccnc21	97.9%	86%	-82.8% (active)	73.8%	52.5%		83%	76.7%
c1cncc(-c2csc(-c3c[nH]c4ccccc34)n2)c1	64.1%	89.2%	86.9%	102%	77.3%		107%	81.8%
COc1ccc2nc(-c3ccc(Cl)cc3)cc(-c3nnc(SC/C(=N\O)c4ccccc4)n3-c3ccccc3)c2c1	63.5%	90.8%	83.1%	90.5%	69.3%		115%	
Cc1cc(C)nc(NS(=O)(=O)c2ccc(Nc3nc4nc(NCc5ccccc5)nc(-c5ccc(O)cc5)c4c(=O)[nH]3)cc2)n1	25.1%	34%	32.1%	11.2%	16.1%		19.5%	29.6%
O=C1c2c(c(=O)[nH]c3ccccc23)CCN1Cc1ccccc1	86.1%	87.1%	110%	105%	97.5%		111%	114%
O=C(O)c1ccc(-n2cc(CNc3ccc(Oc4ccccc4)cc3)c(-c3ccccc3)n2)cc1	75%	83.1%	94.2%	99.4%	85.4%		120%	80.3%
Cc1ccc(-n2c(C)nn3c(=O)c4c5c(sc4nc23)CN(C)CC5)cc1	81.3%	97.6%	102%	104%	92.3%		97.2%	

Compound	growth (T-47D breast)	growth (BT-549 breast)	growth (MDA-MB-435 melanoma)	growth (SW-620 colon)	growth (MCF7 breast)	growth (HCT-116 colon)	growth (HCC-2998 colon)	growth (KM12 colon)
N#Cc1c(-c2ccc(Cl)cc2)cc(-c2cc(O)ccc2O)nc1N	8.26% (active)	22.6%	6.77% (active)	8.32% (active)	4.41% (active)		52.7%	27.2%
COc1cc2ncnc(NC3CCC(O)CC3)c2cc1OC (stereo unspecified)	80.3%	92.1%	106%	101%	88.3%		106%	95.3%
O=C1/C(=C/c2cccc(F)c2)Cc2ccccc21	103%	106%	97.9%	102%	25.1%		97.1%	98.7%
COc1cc(/C=C/c2cc(/C=C/c3ccc(O)c(OC)c3)n(C(=O)Nc3ccc(C)cc3)n2)ccc1O	5.65% (active)	-23% (active)	-1.64% (active)	8.12% (active)	6.3% (active)		2.19% (active)	-1.13% (active)
Cc1c(C(N)=O)sc2c1c(=O)n(Cc1ccccc1)c1nnc(-c3ccc(Br)cc3)n21	20.9%	22.6%	39%	33.1%	21.5%		25%	25.6%
COc1cc(NC(=O)C2=C(N3CCOCC3)/C(=C/c3ccc(Cl)cc3)CC2)cc(OC)c1OC	71.1%	103%	75.3%	100%	73.3%	65.7%		97.3%
O=S(=O)(NCCCNc1nccc(-c2cn(-c3ccccc3)nc2-c2ccc(Cl)c(O)c2)n1)c1ccccc1	42.9%	75.9%	68.7%	102%	33%		91.6%	56.7%
O=c1oc2c(cc1-c1ccc(F)cc1)C(O)Oc1ccccc1-2 (stereo unspecified)	87.4%	87.6%	3.53% (active)	45.4%	55.2%		48.6%	45.3%
CNC(=O)c1cc(Oc2ccc3c(c2)sc2nc(-c4ccc(N)cc4)cn23)ccn1	36.1%	5.56% (active)	13%	34.8%	20.2%		20.9%	
Clc1ccc(/C=C2\CCCC3C2=Nc2ccccc2NC3c2ccc(Cl)cc2)cc1 (stereo unspecified)	104%	83%	11.9%	41.5%	35.8%	-87% (active)		17.3%
CC(=O)OC1CC2C(C)(C)CCC[C@]2(C)C2=C1C(O)=C(C(C)C)C(=O)C2=O (stereo partly specified)	0.0935% (active)	-21.9% (active)	-37.9% (active)	-51% (active)		-8.31% (active)	-76.1% (active)	-77.7% (active)
CCn1c(SC/C(=N/O)c2ccccc2)nnc1-c1ccccc1	120%	115%	105%	98.7%	112%		96.6%	110%
CCCCN1C(=O)CC(SC2CC(=O)N(CCCC)C2=O)C1=O (stereo unspecified)	106%	104%	108%	110%	102%	105%		107%
CC(=O)[C@@]12O[C@](C)(c3ccccc3)O[C@@H]1CC1C3CCC4=CC(=O)CC[C@]4(C)C3CC[C@@]12C (stereo partly specified)	74.3%	79.7%	77.8%	83.3%	59%		79.3%	70.8%
Cc1cc(CCNC=O)c(C)c2c1sc1ccccc12	92.8%	96.9%	94.5%	102%	100%		104%	103%
COc1cc(C(=O)/C=C/c2c[nH]c3ccccc23)cc(OC)c1OC	63.2%	-9.31% (active)	7.59% (active)	37.3%	12.5%		19.6%	11.5%
CC(C)=CCC/C(C)=C/CC/C(C)=C/CC/C=C(\C)CC/C=C(\C)CCC(=O)Nc1ccn(C2OC(CO)C(O)C2(F)F)c(=O)n1 (stereo unspecified)	41%	18.3%	29.9%	33.6%	21.8%		82.4%	
